Inconclusive results are not listed. A call without a number means that no potency is given here. Calls of active or inactive are those of the source. Calls come from the whole dose curve; as a rule, active = well fitted cell-killing curve with a large enough effect; inconclusive = small, poorly fitted or top-dose-only effect; inactive = flat fitted curve, though single readings scatter.

The results in this text go back to PubChem BioAssay AID1347156 (National Center for Advancing Translational Sciences (NCATS), 2019).
Potency is the fitted concentration of half-maximal effect.

A short description of the assay: DAPI mCherry counterscreen qHTS for Zika virus inhibitors. Note: nearly all actives have a fitted effect of over 55% in size. To be noted: Vero cells, DAPI nuclear count cytotoxicity, imaging 48-72 h, infected with Zika reporter virus, MOI 1; series mostly up to 32.6 µM. Put shortly:
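Vero cells (5,000/well), plated overnight, given compounds then recombinant ZIKV-mCherry at MOI 1 for 48-72 hrs at 37 degrees C; PFA-fixed, Hoechst-stained and imaged; nuclei counted and mCherry-positive cells scored as percent infection.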
Background: A counterscreen serves to expose hits that act by an unwanted route or on another target.
`CN(C)[C@@H]1C(=O)C(C(=O)NCN2CCCC2)=C(O)[C@@]2(O)C(=O)C3=C(O)c4c(O)cccc4[C@@](C)(O)C3C[C@@H]12` (some centres not stated): the Potency result was “inactive”.
The same measure for `COc1cc(C)c(C(=O)OC2C(C)OC(OC3CCC(C)C4C3C=C(C)C3/C(C)=C\CC/C(C)=C/C5(C)C=C(C(=O)O)C(C)CC56OC(=O)/C(=C(\O)C34C)C6=O)C(O)C2O)c(OC)c1` (configuration not stated): “inactive”.
Consider `COc1cc(C2Nc3ccccc3-c3nnc(SCc4ccc(Cl)cc4)nc3O2)ccc1OCC(=O)O` (configuration not stated), for which the Potency entry is “inactive”.
Under `O=S(=O)(Nc1ccc(O)c(Sc2nc3ccccc3s2)c1)c1cc(Cl)ccc1Cl` stands 35.5 µM (active); under `COc1ccc(C(=O)Nc2ccc(C(=O)OCc3cc(=O)n4nc(C(C)C)sc4n3)cc2)cc1`, “inactive”.
With `Cc1cc(-c2ccc(N=Nc3ccc4c(S(=O)(=O)O)cc(S(=O)(=O)O)c(N)c4c3O)c(C)c2)ccc1N=Nc1ccc2c(S(=O)(=O)O)cc(S(=O)(=O)O)c(N)c2c1O`, the Potency entry was “inactive”.
The same measure for `Oc1c(Cl)cc(Cl)c(Cl)c1Cc1c(O)c(Cl)cc(Cl)c1Cl`: 31.6 µM (active); for `CCCCCCCC/C=C\CCCCCCCC(=O)NCCc1ccc(O)c(O)c1`: 8.91 µM (active); for `CC(C)(C)Sc1c(CC(C)(C)C(=O)O)n(Cc2ccc(Cl)cc2)c2ccc(OCc3ccc4ccccc4n3)cc12`: 35.5 µM (active).
The same measure for `Cc1c(NS(=O)(=O)c2ccccc2)cc(C(C)C)c(O)c1S(=O)(=O)c1ccc(Cl)cc1`: 28.2 µM (active); for `Cc1ccc(-c2nnc(Nc3ccc(S(N)(=O)=O)cc3)c3ccccc23)cc1S(=O)(=O)N1CCOCC1`: “inactive”; for `Cc1cc(N2CCOCC2)cc2[nH]c(-c3c(NC[C@@H](O)c4cccc(Cl)c4)cc[nH]c3=O)nc12`: 12.6 µM (active).
The same measure for `O=C(OC1Cc2c(O)cc(O)cc2OC1c1cc(O)c(O)c(O)c1-c1c(C2Oc3cc(O)cc(O)c3CC2OC(=O)c2cc(O)c(O)c(O)c2)cc(O)c(O)c1O)c1cc(O)c(O)c(O)c1` (configuration not stated): “inactive”.
Regarding `O=S(=O)(O)c1ccc2c(N=Nc3ccc(S(=O)(=O)O)c4ccccc34)c(O)c(S(=O)(=O)O)cc2c1`, the Potency entry is “inactive”.
The same measure for `CC1(C)CCC(C)(C)c2cc3c(cc21)Sc1ccccc1N=C3c1ccc(C(=O)O)cc1`: 8.91 µM (active); for `CN(C)[C@@H]1C(=O)C(C(N)=O)=C(O)[C@@]2(O)C(=O)C3=C(O)c4c(O)cccc4C[C@H]3C[C@@H]12`: “inactive”; for `O=C1NC(=O)c2cc(Nc3ccccc3)c(Nc3ccccc3)cc21`: 31.6 µM (active).
Consider `N#CC(c1ccc(Cl)cc1)c1c(Cl)cc(-n2ncc(=O)[nH]c2=O)cc1Cl` (configuration not stated), for which the Potency was 25.1 µM (active).
The same measure for `N#C/C(=C\c1ccc(-c2ccc(Cl)c(C(=O)O)c2)o1)c1nc2ccccc2[nH]1`: “inactive”; for `COc1cc2c(c(O)c1OC/C=C(\C)CC/C=C(/C)CCC=C(C)C)CN(C(CCC(=O)O)C(=O)O)C2=O` (configuration not stated): 7.94 µM (active).
Under `O=C(NCc1ccc(Oc2ccccc2)cc1)c1nc(-c2cc(Br)c(O)c(Br)c2)no1` stands 8.91 µM (active).
Turning to `COc1cc(Nc2nc3ccccc3nc2NS(=O)(=O)c2ccc(NC(=O)c3ccc(OC)c(C)c3)cc2)cc(OC)c1`, the Potency was 6.31 µM (active).
The same measure for `Cc1cc(C)c2c(c1)C(N(Cc1cc(C(F)(F)F)cc(C(F)(F)F)c1)c1nnn(C)n1)CCCN2CC1CCC(C(=O)O)CC1` (configuration not stated): 35.5 µM (active).
The same measure for `O=C(O)CCc1ccc(-c2ccc(Cl)cc2)n1-c1cccc(C(F)(F)F)c1`: 25.1 µM (active).
On to `Cc1cc(NC(=O)c2ccc(Cl)c(Cl)c2)ccc1-c1cc2ccccc2oc1=O`, for which the Potency was 15.8 µM (active).
Under `Cc1c(C2(c3cc(C(C)C)c(O)c(Br)c3C)OS(=O)(=O)c3ccccc32)cc(C(C)C)c(O)c1Br` stands “inactive”.
Under `O=C(NCc1ccccc1Cl)c1ccc2c(O)c(S(=O)(=O)c3ccccc3)c(=O)[nH]c2c1` stands “inactive”; under `O=C(O)COc1ccccc1C1Nc2ccccc2-c2nnc(SCc3ccc(Cl)cc3)nc2O1` (configuration not stated), “inactive”.
Take `CC[C@H](C)[C@H]1O[C@]2(CC[C@@H]1C)C[C@@H]1C[C@@H](C/C=C(\C)[C@@H](O[C@H]3C[C@H](OC)[C@@H](O[C@H]4C[C@H](OC)[C@@H](O)[C@H](C)O4)[C@H](C)O3)[C@@H](C)/C=C/C=C3\CO[C@@H]4[C@H](O)C(C)=C[C@@H](C(=O)O1)[C@]34O)O2`: the Potency is 8.91 µM (active).
Under `O=C(Nc1cccc(C(=O)OCc2cc(=O)n3nc(C4CC4)sc3n2)c1)c1ccc(F)cc1` stands “inactive”; under `Nc1cc(N)c(N=Nc2ccc(S(=O)(=O)Nc3nccs3)cc2)cc1N=Nc1ccc(S(=O)(=O)Nc2nccs2)cc1`, “inactive”.
The same measure for `Cc1ccc(C(=O)Nc2ccc(S(=O)(=O)O)c3cc(S(=O)(=O)O)cc(S(=O)(=O)O)c23)cc1NC(=O)c1cccc(NC(=O)Nc2cccc(C(=O)Nc3cc(C(=O)Nc4ccc(S(=O)(=O)O)c5cc(S(=O)(=O)O)cc(S(=O)(=O)O)c45)ccc3C)c2)c1`: “inactive”.
